Experimental data: PubChem BioAssay AID2158 (National Center for Advancing Translational Sciences (NCATS), 2009)
Several values for one entry are separate records, joined by “and”; a condition that tells them apart may be missing. Equal entries are not always repeated. Inconclusive results are not listed. Activity calls are given as the source filed them. The call rests on the fitted dose curve; in most records, active means well fitted inhibition curve with a large enough effect; inconclusive means small, poorly fitted or top-dose-only effect; inactive means no such curve, though single readings can be large or run the other way.

Target: Cruzipain (Trypanosoma cruzi) (UniProt P25779)
Sequence (P25779 123-467 limits assumed): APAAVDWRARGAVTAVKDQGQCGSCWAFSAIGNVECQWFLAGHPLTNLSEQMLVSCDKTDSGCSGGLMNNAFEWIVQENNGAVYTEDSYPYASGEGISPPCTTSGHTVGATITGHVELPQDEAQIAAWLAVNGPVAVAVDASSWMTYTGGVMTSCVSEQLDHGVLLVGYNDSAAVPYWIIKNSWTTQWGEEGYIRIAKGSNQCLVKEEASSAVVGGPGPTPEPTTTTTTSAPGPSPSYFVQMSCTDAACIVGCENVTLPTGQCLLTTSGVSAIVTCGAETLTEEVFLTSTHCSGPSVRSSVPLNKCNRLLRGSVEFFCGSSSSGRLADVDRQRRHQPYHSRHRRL
Assay: Confirmation qHTS Assay for Inhibitors of Cruzain; further: nearly all actives have a fitted effect of over 40% in size;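 on Activity change, negative = inhibition: plate controls were uninhibited enzyme control for no effect and buffer wells lacking enzyme for full effect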
Conditions: purified cruzain, Z-FR-AMC fluorescence, 0.01% Triton
Method in brief: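 Purified cruzain, 1.5 nM, pre-incubated 15 min at room temperature with compound in 100 mM sodium acetate pH 5.5, 5 mM DTT, 0.01% Triton X-100. Then 2 uM Z-FR-AMC added; AMC fluorescence (ex 360/em 450 nm) increase over 60 s gave reaction progress.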
Potency means the concentration at half of the fitted maximal effect.

Activity change, negative = inhibition, inactive:
CCN(Cc1ccccc1)c1nc2c(S(=O)(=O)c3ccccc3)nnn2c2ccc(Cl)cc12 -6.48%
O=C(Cc1nnc(-c2cc3ccccc3[nH]2)o1)Nc1cc(C(F)(F)F)ccc1Cl -3.28%
CCCCC(O)C(=O)Nc1cc(C(F)(F)F)ccc1Cl (centres undefined) -16.9%
CCOc1ccc(CN2C(=O)c3ccccc3Sc3ccc(C(=O)NCc4ccc(C)cc4)cc32)cc1 0.925%
O=C(Cc1nnc(CNC(=O)c2ccccc2)s1)Nc1ccc(C(F)(F)F)cc1Cl -3.96%
O=[S+]([O-])(/C=C/c1nc(Nc2cc(F)cc(F)c2)c2ncn(CC(F)F)c2n1)c1ccccc1 -11.8%
O=C(NCc1nnc(-c2cc3ccccc3[nH]2)o1)c1ccccc1 -2.11%
c1ccc(CNCc2nnc(-c3cc4ccccc4[nH]3)s2)cc1 -7.37%
COc1cc(OC)c(-c2nn3c(-c4n[nH]c5c4CCC5)nnc3s2)cc1OC -3.44% and -1.31%
Cc1ccc(C)c(CN2C(=O)c3ccccc3Sc3ccc(C(=O)NCc4ccc5c(c4)OCO5)cc32)c1 -8.53%
O=C(NCCc1nc2ccccc2n1CCOc1cccc2ccccc12)C1CCCCC1 -11.4%
CCc1ccc2[nH]c(=O)c(CN(Cc3cccs3)Cc3nnnn3Cc3ccccc3)cc2c1 -18.5%
O=C(Cn1cc(CN(Cc2ccccc2)Cc2ccccc2)nn1)Nc1cc(C(F)(F)F)ccc1Cl -13.2%
CCCCNC(=O)C(CC)n1c(SCc2cccc(F)c2)nc2ccncc21 (centres undefined) -13.4%
Cc1cccc2cc(CN(Cc3ccccc3)Cc3nnnn3Cc3ccccc3)c(=O)[nH]c12 -11.7%
COCC(C)NC(=O)Cn1c(SCc2ccccc2)nc2ccccc21 (centres undefined) -6.96%
Cc1ccccc1OCC(=O)NCC(C)NC(=O)COc1ccccc1C (centres undefined) 36.5%

Potency, active:
C/C(CC(=O)Nc1cc(Cl)ccc1Cl)=N\NC(N)=S 1.12 µM
N#Cc1nc(NCCO)nc(Nc2ccccc2)n1 1.58 µM
N#Cc1nc(Nc2cc(F)cc(F)c2)c2ncn(CC(F)F)c2n1 0.01 µM
CCc1ccc(C(=O)COC(=O)CNC(=O)C2CCCCC2)cc1 7.08 µM
Cc1ccccc1NC(=O)CSc1nnc(-c2ccco2)c(-c2ccco2)n1 14.1 µM
CCN1CCN(CCCNC(=O)c2cc3c(s2)-c2ccccc2OC3)CC1 15.8 µM
Cc1ccc(-c2c3c(=O)n(C)c(=O)n(C)c3cn2-n2cnnc2)cc1 25.1 µM
O=C(CNC(=O)c1ccccc1)OC(C(=O)Nc1cc([N+](=O)[O-])ccc1F)c1ccccc1 (centres undefined) 12.6 µM
N#Cc1nc(Nc2cc(F)cc(Cl)c2)nc(NC2CCCC2)n1 0.141 µM
CNc1nc(C#N)nc(Nc2ccccc2)n1 1.26 µM
N#Cc1nc(N)nc(N2CCCCC2)n1 7.94 µM
CN(C)c1ccc(C(=O)NCC(=O)OC(C(=O)Nc2cc(C(F)(F)F)ccc2Cl)c2ccccc2)cc1 (centres undefined) 14.1 µM
CCNc1nc(C#N)nc2c1ncn2-c1cccc(Cl)c1 0.0631 µM
N#Cc1nc(NCC(F)F)c2ncn(-c3cccc(Cl)c3)c2n1 0.0891 µM
CC(C)(C)c1ccc(Nc2nc(C#N)nc(NC3CCCC3)n2)cc1 3.55 µM
CCn1cnc2c(Nc3cccc(Cl)c3)nc(C#N)nc21 0.0141 µM
Cc1ccccc1OCC(=O)NCC(=O)OCC(=O)c1ccc2ccccc2c1 14.1 µM
Cc1ccc(C(=O)C(OC(=O)CNC(=O)COc2ccccc2C)c2ccccc2)cc1 (centres undefined) 3.16 µM
CCCN(CCC)c1nc(N)nc(C#N)n1 2.51 µM
O=C(CNC(=O)c1ccc2ccccc2c1)OC(C(=O)Nc1cc(C(F)(F)F)ccc1Cl)c1ccccc1 (centres undefined) 4.47 µM
O=C(COC(=O)CNC(=O)c1ccccc1Cl)Nc1ccccc1Cl 3.55 µM
CC(C)CC(OC(=O)CNC(=O)c1ccccc1)C(=O)Nc1cc(C(F)(F)F)ccc1Cl (centres undefined) 7.94 µM
